Assay outcomes: PubChem, National Center for Advancing Translational Sciences (NCATS)
In the library only some 9% were active in any assay of this set; here they are far more common.
HTT aggregate = mutant huntingtin aggregation inhibition; PC12 HttQ103-GFP aggregates, Acumen cytometry, 40 h; Potency, µM (titrated, usually from 46.1 µM), inactives show top-dose activity change, negative = inhibition, actives largely listed as inhibitors; actives 1.1% (n = 220,000); AID 1688; further: on the % scale 0 is the no-effect control and ±100 the full control effect; nearly all actives have a fitted effect of over 60% in size
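Huntingtin Q103 exon 1–GFP aggregates in induced PC12 cells (100 nM tebufenozide) were quantified by cytometry from lysates, with compounds dosed in titration.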
HTT cytoprotect = protects HTT-Q103 PC12 cells, measured by ATP; Potency, µM (top dose mostly 56.4 µM), for inactives: cytoprotection (ATP increase), actives largely listed as activators; AID 1471; PC12 HTT-Q103 induced, cytoprotection, ATP luminescence, 40 h; actives 0.14% (n = 230,000); further: % of control where 0% means no effect; nearly all actives have a fitted effect of over 45% in size
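Compounds added alongside 100 nM tebufenozide, which induces toxic Q103 huntingtin exon 1-GFP in stable PC12 cells; surviving cells quantified by luminescent ATP measurement. Medium: phenol red-free DMEM, 5% equine and 5% calf serum.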
HPGD block = HPGD (human) dehydrogenase inhibition. AID 894. actives 4.3% (n = 150,000). purified HPGD, NADH fluorescence kinetic, PGE2 substrate. Potency, µM, for inactives: at the highest dose activity change, negative = inhibition, hits mostly inhibitors. P15428; active means well fitted inhibition curve with a large enough effect, not every such curve was filed as active; inconclusive means small, poorly fitted or top-dose-only effect, or another doubt; inactive means no such curve, though single readings can be large or run the other way; further: on the % scale 0 is the no-effect control and ±100 the full control effect
Target sequence (P15428 whole entry, looked up): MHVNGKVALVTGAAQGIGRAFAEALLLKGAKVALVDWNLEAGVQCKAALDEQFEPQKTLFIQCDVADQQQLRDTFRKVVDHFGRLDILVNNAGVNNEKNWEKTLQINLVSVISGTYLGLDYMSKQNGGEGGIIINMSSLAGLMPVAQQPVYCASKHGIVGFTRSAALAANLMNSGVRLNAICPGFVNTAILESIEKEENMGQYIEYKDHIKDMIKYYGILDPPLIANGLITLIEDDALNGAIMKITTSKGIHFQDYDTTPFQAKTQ
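20 nM HPGD preincubated 15 min at room temperature with compound in 50 mM Tris-HCl pH 8, 0.01% Tween 20. Started with 1 mM NAD+ and 30 uM prostaglandin E2; NADH fluorescence (360/450 nm) read 5 times over 30-s intervals, last minus first.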
Luc counter = Kinase-Glo luciferase inhibition (counter-screen) | Q27757 | AID 1379 | Potency, µM (top dose mostly 38.3 µM), for the others: top-dose activity change, negative = inhibition, most hits filed as inhibitors | Kinase-Glo luciferase, ATP luminescence, 8 min | actives 0.28% (n = 200,000); further: on the % scale 0 is the no-effect control and ±100 the full control effect; nearly all actives have a fitted effect of over 60% in size
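Compound is pinned into ATP-containing buffer (10 uM ATP, imidazole pH 7.2, 7 mM MgCl2). Kinase-Glo luciferase reagent is then added. Light output is recorded following an 8-min room-temperature incubation.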
ALDH1A1 inh = ALDH1A1 (human) enzyme inhibition; P00352; actives 7.3% (n = 220,000); Potency, µM (doses to about 75.3 µM), without a hit: top-dose activity, negative = inhibition, usual class: inhibitors; AID 1030; Purified ALDH1A1, NADH fluorescence, propionaldehyde substrate; active means well fitted inhibition curve with a large enough effect, not every such curve was filed as active; inconclusive means small, poorly fitted or top-dose-only effect, or another doubt; inactive means no such curve, though single readings can be large or run the other way;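 further: plate controls were no enzyme wells and a reference inhibitor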
Lamin A splicing = modulators of lamin A splicing; Potency, µM (series often up to 46.1 µM), inactives show at the highest dose ratio change, negative = inhibition, hits mostly inhibitors; HeLa LMNA splicing GFP/RFP minigene ratio, 48 h; actives 0.01% (n = 200,000); active means well fitted inhibition curve with a large enough effect in the signal ratio, with a control signal flat, not every such curve was filed as active; inconclusive means small, poorly fitted or top-dose-only effect, or effect the other way, or a change in a side signal; the % refers to the signal ratio; further: on the % scale 0 is the no-effect control and ±100 the full control effect
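Read-out is the ratio of GFP to DsRed2 object intensity, acquired by 488 nm laser-scanning cytometry on HeLa lamin A-EGFP minigene reporter cells. Compound incubation 48 hrs at 37 °C in Opti-MEM with 2% FBS; DMSO 0.5% final.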
Active calls of the source: *; ? = inconclusive; . = no result shown; [ ] = another dose, or the depositor's remark. Unless noted, the call rests on the fitted dose curve; in most records, active means well fitted curve in the direction sought with a large enough effect; inconclusive means small, poorly fitted or top-dose-only effect, or another doubt; inactive means no such curve, though single readings can be large; an effect the other way counts as inactive or inconclusive. Potency means the concentration at half of the fitted maximal effect.

SMILES	HTT aggregate	HTT cytoprotect	HPGD block	Luc counter	ALDH1A1 inh	Lamin A splicing
CC1CCN(C(=O)CSc2nc3c(cnn3-c3ccccc3)c(=O)[nH]2)CC1	?	-36.6%	?	3.7%	?	6.1%
NC(=O)c1c(NC(=O)C2CCCO2)sc2c1CCC2 (configuration not stated)	-7.5%	-1.8%	-7.8%	-3.7%	22.4µM*	12.2%
CCOC(=O)C1CCN(C(c2cccnc2)c2c(NC(=O)c3ccco3)sc(C)c2C)CC1 (configuration not stated)	7.94µM*	28.0%	-29.4%	-3.0%	?	?
COc1ccc(-c2cc3nc(C)cc(C)n3n2)c(OC)c1	.	-16.7%[0.074 µM]	.	.	.	.
S=c1[nH]nc(-c2ccc3ccccc3n2)n1-c1ccc2ncccc2c1	14.4%	.	12.6µM*	0.4%	-15.6%	6.1%
O=C(COc1ccccc1Cl)NC(=O)NC1CCCC1	-2.0%	3.0%	-18.3%	-0.6%	?	-9.9%
O=C(NCc1cccc(CNC(=O)c2ccco2)c1)c1ccco1	7.7%	0.1%	14.1µM*	-8.4%	?	-9.7%
Cc1ccc2c(c1)C1CCCC3C1N2CC(=O)N3Cc1ccccc1 (configuration not stated)	-19.8%	-11.8%	-23.4%	-0.4%	22.4µM*	-1.6%
CCN1/C(=C/c2ccc3cccc(C)c3[n+]2CC)Sc2ccccc21	1.12µM*	-156.7%	-1.4%	-1.3%	?	?
COc1ccc(/C=C(\C#N)C(=O)NCCc2ccccc2)cc1OCc1ccccc1	8.8%	-11.3%[10 µM]	?	-4.5%	?	?
O=C(NN=C1CCCC1)NC1CCCCC1	11.9%	.	-9.2%	-1.6%	-3.2%	-0.6%
C=CCNC(=O)c1onc(CSc2cccc3ccccc23)c1C(=O)O	7.6%	-3.2%	?	-1.6%	1.9%	?
CS(=O)(=O)N1CCN(c2ccc(NC(=S)NC(=O)c3ccc4c(c3)OCO4)cc2)CC1	26.6%	14.7%	.	0.4%	?	?
Cc1ccc(NC(=O)c2nn(C34CC5CC(CC(C5)C3)C4)cc2[N+](=O)[O-])cc1	?	-6.3%	-21.3%	-2.3%	0.0282µM*	?
Cc1[nH]n(-c2ncc(-c3ccc(Cl)cc3)s2)c(=O)c1C(c1ccc(Cl)cc1)C(C#N)C#N (configuration not stated)	?	-8.0%[10 µM]	10µM*	-1.4%	?	?
O=C1NC(=NCc2ccccc2)S/C1=C/c1ccc(O)cc1	7.0%	-26.8%[10 µM]	2.82µM*	-36.8%	-7.7%	-11.6%
O=C(O)c1ccc(N/N=C/c2ccc3c(c2)OCO3)cc1	5.2%[9.22 µM]	-10.8%[10 µM]	.	3.98µM*	-6.1%	?
O=C(NCCCCCNC(=O)c1ccco1)c1ccco1	-1.8%	5.9%	-13.6%	1.1%	28.2µM*	4.8%
CC(C)(C)NC(=O)C1N(c2cccnc2)C(=O)C2C(C(=O)Nc3ccccc3)C3(C)C=CC21O3 (configuration not stated)	0.6%	6.3%	-0.5%	0.9%	-15.3%	-10.8%
O=C(Nc1ccccc1)C1CCCCN1S(=O)(=O)c1ccccc1 (configuration not stated)	-7.5%	-9.4%	.	1.3%	3.3%	.
CC(=O)OC[C@@]1(O)C[C@]23CCC4c5ccoc5CC[C@@]4(C)C2CCC1C3 (some centres not stated)	.	.	-1.6%	0.3%	-1.9%	?
Cc1ccc(OCCNS(=O)(=O)c2ccc(N3CCCC3=O)cc2)cc1	11.2µM*	18.0%[10 µM]	-6.7%	-1.5%	-3.0%	?
COc1cccc(C(=O)Nc2ncc3c(n2)CC(C)CC3=O)c1 (configuration not stated)	-12.8%	-11.0%[0.074 µM]	-7.0%	-26.1%	?	14.5%
O=C(/C=C/c1ccc(-c2ccccc2[N+](=O)[O-])o1)c1ccccc1	-5.3%	.	-27.7%	0.5%	17.8µM*	-7.6%
Cc1sc(NC(=O)c2ccco2)c(C(c2cccnc2)N2CCN(CCO)CC2)c1C (configuration not stated)	-20.2%	-3.7%	.	-0.1%	-2.8%	-4.5%[46 µM]
CC1(C)Cc2c(sc(NC(=O)C3CC(Cl)=CCC3C(=O)O)c2C#N)CO1 (configuration not stated)	1.6%[9.22 µM]	-14.0%[10 µM]	.	5.9%	?	.
